“And” between values parts separate entries of the source, which are not always exact repeats. Equal values may be shown once. Inconclusive results are not listed. Where a call stands in place of a potency, no number is given. The source made the active and inactive calls. Calls come from the whole dose curve; as a rule, active = well fitted curve in the direction sought with a large enough effect in the repeat runs; inconclusive = weak or mixed curves; inactive = no such curve, though single readings can be large; an effect the other way counts as inactive or inconclusive.

The first assay can be described thus: qHTS assay to identify small molecule agonists of the estrogen related receptor signaling pathway with the pleiotropic PPARgamma coactivator (PGC) (AID 1224823). Particulars: ERR/PGC reporter cell line, luciferase agonist mode; series mostly up to 46.1 µM. The method in brief: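 In this quantitative high-throughput screen, an 18 h, 37 C treatment of PGC/ERR cells with compounds in DMSO preceded a One-Glo luminescence read taken after 30 min at room temperature.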
In the case of `Cc1c(OCC(F)(F)F)ccnc1CS(=O)c1nc2ccccc2[nH]1` (stereo not given), the result was inactive.

On to `Nc1ncn([C@@H]2O[C@H](CO)[C@@H](O)[C@H]2O)c(=O)n1`, for which the result was inactive.

With `CC(C(=O)O)c1cccc(C(=O)c2ccccc2)c1` (stereo not given), the compound was classed as inactive.

As for `CCCCc1oc2ccccc2c1C(=O)c1cc(I)c(OCCN(CC)CC)c(I)c1`, the compound was called inactive.

Regarding `Cn1cnc([N+](=O)[O-])c1Sc1ncnc2nc[nH]c12`, the compound was classed as inactive.

Another assay can be described thus: qHTS assay to identify small molecule antagonists of the estrogen related receptor (ERR) signaling pathway from Tox21 library - cell viability counter screen (AID 1224834). Note: nearly all actives have a fitted effect of over 30% in size. Note: potency is the fitted concentration of half-maximal effect. Particulars: ERR reporter cells viability, CellTiter-Fluor, 17.5 h; series mostly up to 92.4 µM. An outline of the steps: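 ERR cells, 2,000/well; 6 h settle at 37 C/5% CO2; pin-tool compound transfer in DMSO; 17.5 h at 37 C; CellTiter-Fluor, 30 min; fluorescence intensity.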
Background: qHTS replaces the single test concentration by a dilution series.
With `OC[C@H]1O[C@@H]2O[C@H]3[C@H](O)[C@@H](O)[C@@H](O[C@H]4[C@H](O)[C@@H](O)[C@@H](O[C@H]5[C@H](O)[C@@H](O)[C@@H](O[C@H]6[C@H](O)[C@@H](O)[C@@H](O[C@H]7[C@H](O)[C@@H](O)[C@@H](O[C@H]8[C@H](O)[C@@H](O)[C@@H](O[C@H]1[C@H](O)[C@H]2O)O[C@@H]8CO)O[C@@H]7CO)O[C@@H]6CO)O[C@@H]5CO)O[C@@H]4CO)O[C@@H]3CO`, the Potency result was “inactive”.

Regarding `CCCCC(CC)COCC1CO1` (stereo not given), the Potency result was “inactive”.

With `Cc1cccc(C(=O)O)c1`, the Potency entry was “inactive”.

Regarding `O=[N+]([O-])c1ccc2c(c1)Cc1ccccc1-2`, the Potency result was “inactive”.

As for `CCCCC/C=C/C=C/C=O`, the Potency entry is “inactive”.

On to `O=c1oc(=O)c2cc3c(=O)oc(=O)c3cc12`, for which the Potency result is “inactive”.

On to `Cc1c(OCC(F)(F)F)ccnc1CS(=O)c1nc2ccccc2[nH]1` (stereo not given), for which the Potency entry was “inactive”.

For `CCC(C)c1ccccc1O` (stereo not given), the Potency entry was “inactive”.

As to `Nc1ncn([C@@H]2O[C@H](CO)[C@@H](O)[C@H]2O)c(=O)n1`, the Potency was 2.17 µM (active) and 3.76 µM (active).

Consider `CC(C)OC(=O)C(C)(C)Oc1ccc(C(=O)c2ccc(Cl)cc2)cc1`, for which the Potency entry is “inactive”.

(Values after PubChem BioAssay (Tox21).)
